Data from PubChem BioAssay AID588342 (National Center for Advancing Translational Sciences (NCATS), 2011).
In all, about 360,000 compounds went through this assay and about 25,000 (6.9%) were called active. Inconclusive results (about 9%) are left out. The entries come from a sample that favours actives as a whole. A number with no mark means an inactive call. The call rests on the fitted dose curve; in most records, active means well fitted inhibition curve with a large enough effect; inconclusive means small, poorly fitted or top-dose-only effect; inactive means flat fitted curve, though single readings scatter.

Target: Luciferin 4-monooxygenase (Photinus pyralis) (UniProt P08659)
Sequence (P08659 whole entry, looked up): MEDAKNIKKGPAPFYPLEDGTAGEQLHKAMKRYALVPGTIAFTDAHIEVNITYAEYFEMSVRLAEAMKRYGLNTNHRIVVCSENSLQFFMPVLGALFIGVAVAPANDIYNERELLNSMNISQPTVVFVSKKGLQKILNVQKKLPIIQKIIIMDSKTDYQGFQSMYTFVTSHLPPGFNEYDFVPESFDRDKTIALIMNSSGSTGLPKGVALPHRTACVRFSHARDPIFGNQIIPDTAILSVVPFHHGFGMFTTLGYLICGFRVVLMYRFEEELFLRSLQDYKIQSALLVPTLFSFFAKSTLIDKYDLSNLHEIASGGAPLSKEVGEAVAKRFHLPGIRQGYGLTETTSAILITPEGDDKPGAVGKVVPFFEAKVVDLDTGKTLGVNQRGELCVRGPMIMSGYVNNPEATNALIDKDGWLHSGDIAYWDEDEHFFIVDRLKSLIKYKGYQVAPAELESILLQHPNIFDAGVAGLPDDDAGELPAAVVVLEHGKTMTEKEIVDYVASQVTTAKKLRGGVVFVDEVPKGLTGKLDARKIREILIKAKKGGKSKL
Assay: qHTS profiling assay for firefly luciferase inhibitor/activator using purifed enzyme and Km concentrations of substrates (counterscreen for miR-21 project); further: nearly all actives have a fitted effect of over 55% in size;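 on activity change, negative = inhibition: plate controls were vehicle for no effect and reference inhibitor for full effect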
Conditions: purified FLuc, luminescence inhibition; series mostly up to 57.5 µM; activity change, negative = inhibition: at the top concentration
Description: MLPCN Grant: 1 R21 NS059478-01 (miR-21 grant) Assay Provider: NCGC NCGC Assay Overview: Firefly (Photinus pyralis) luciferase is one of the most commonly used transcriptional reporters for a number of reasons. It is considered one of the more dynamically responsive reporters -that is, responsive to changes in reporter transcription - as it requires no post-translational modifications and is enzymatically active directly after protein synthesis (Wood, 1998). Additionally, the half-life of the luciferase protein is short relative to other reporter-gene products (Wood, 1995). Whereas reporters with long half-lives potentially allow for increased signal due to accumulation of reporter-gene product, once accumulated in the cell, dynamic changes in reporter-gene expression may be difficult to detect(Fan and Wood, 2007; Almond et al., 2004). It has been shown that wild-type P. pyralis luciferase has a half-life of approximately […] hours in mammalian cells (Thompson et al., 1991). Firefly luciferase reporter-gene assays are also generally considered one of the most sensitive assay types (Wood, 1995; Wood, 1998). Although light produced in a bioluminescence reaction is of lower intensity than that produced during fluorescence emission, this is offset by little to no background light inherent to luminescent assays. Thus the luciferase reporter can be expressed at much lower levels than fluorescent proteins while still providing robust signal. # However, it was initially observed, in 1991, by Thompson et al., that compounds that resemble the substrates of firefly luciferase (FLuc) can act as competitive inhibitors of the enzyme, and that these compounds, upon interaction with luciferase in the cell, can actually stabilize the protein and increase its half-life. Accumulated intracellular FLuc protein can be measured as an increase in luminescence signal, upon addition of detection reagents (which contain high concentrations of FLuc substrates) commonly used in high-throughput screening. In cell-based reporter gene assays that use FLuc as the reporter gene to quantitate the potential influence of a given compound against the target biology, this apparent increase in luminescence can mistakenly be interpreted as identification of a compound that is active against the target of interest. This is the case for the miR-21 FLuc reporter gene assay used to identify inhibitors of the miR-21 pathway (PubChem AID 2289) - compounds of interest will inhibit miR-21 biogenesis/expression or activity, and are identified by causing an increase in luminescence, due to increased FLuc translation. However, FLuc inhibitory compounds that stabilize the FLuc protein will give an identical read-out, making it difficult to distinguish compounds that are active against the target from those active against FLuc. Previous profiling work to determine the prevalence of compounds that affect FLuc enzymatic activity (PubChem AID 411) identified that ~3% of the MLSMR library (then at ~72K) inhibited FLuc. […] Since the MLSMR had grown to ~350K compounds, and since it was expected that a significant percentage of compounds found active in the miR-21 FLuc assay would be FLuc inhibitors, the library was screened for activity against FLuc using a biochemical assay of purified FLuc and KM concentrations of FLuc substrates (D-luciferin and ATP).
NCGC Assay Protocol Summary: Reagents: 50mM Tris acetate, pH 7.5; 10mM Mg acetate; 10uM D-luciferin (Sigma #L9504); 10uM ATP; 0.01% Tween-20; 0.05% BSA; 10nM P. pyralis luciferase (Sigma #L9506) Control compounds used were two known firefly luciferase inhibitors (compounds (2) and (5) in Auld et al., 2010), and DMSO. […]

Row | Compound | activity change, negative = inhibition | Potency
1 | Cc1ccc(/C=N/NC(=O)c2cc3ccccc3cc2O)o1 |  | 9.53 µM (active)
2 | Cc1[nH]n(C)c(=O)c1N=Nc1ccc(S(C)(=O)=O)cc1 | -0.788% | 
3 | CCN(C(=O)COC(=O)Cc1c(F)cccc1Cl)c1c(N)n(Cc2ccccc2)c(=O)[nH]c1=O | -0.25% | 
4 | Cc1ccc(C(=O)Nc2nnc(-c3ccncc3)s2)o1 | -0.508% [at 2.3 µM] | 
5 | Cc1nc(N2CCCCC2)sc1C=O | 4.38% | 
6 | Cc1ccc(C)c(OCC(=O)NNC(=O)C2CCC2)c1 | 8.82% | 
7 | COc1ccc(C2Sc3ccccc3NC3=C2C(=O)c2ccccc23)c(OC)c1OC (stereo not drawn) | -0.461% | 
8 | CCCc1cc(=O)oc2cc(OCC(=O)Nc3ccc(CN4CCOCC4)cc3)c(Cl)cc12 | 0.442% | 
9 | COc1ccc(CCNC(=O)c2nn(C)c3c2CSc2ccccc2-3)cc1OC | -17.3% | 
10 | Cc1ccc(-n2c(SCC(=O)Nc3cccc(F)c3)nc3c(oc4ccccc43)c2=O)cc1C | -9.06% | 
11 | CCc1noc(C)c1C(=O)NNC(=O)c1ccc(F)cc1 | 6.73% | 
12 | CC(=O)N(C)c1ccc(NC(=O)C(F)(F)F)cc1 | 0.386% | 
13 | CCCc1nnc(NC(=O)CCC(=O)NC2CC2)s1 | 0.134% | 
14 | CC(C)(C)c1ccc(C(=O)CSc2ncn[nH]2)cc1 |  | 4.78 µM (active)
15 | N#Cc1ccc(-c2cccs2)nc1SCc1ccc(Br)cc1 | -2.78% | 
16 | O=C(CSc1nnc(CN2CCCC2)n1-c1ccc(F)cc1)c1ccc2c(c1)OCO2 | 2.79% | 
17 | O=C(NCCc1ccc(Cl)cc1)c1ccc2c(c1)N(Cc1ccc(F)cc1)C(=O)CS2 | -14.2% | 
18 | O=C(CN1c2ccccc2S(=O)(=O)c2ccccc21)Nc1cccc(C(F)(F)F)c1 | -2.21% | 
19 | Cc1ccc(-c2nc(-c3ccncc3)no2)c(C)c1 |  | 2.13 µM (active)
20 | Cc1ccc(C)c2c1cc(C)c1nnc(SCC(=O)Nc3cccc(C(=O)O)c3)n12 | 1.26% | 
21 | Cc1cc2oc(C(=O)N(Cc3ccc(Cl)cc3)Cc3ccco3)c(C)c2cc1Cl | -7.31% | 

Row | Compound | activity change, negative = inhibition | Potency
22 | O=C(CN1CCN(Cc2ccc(Cl)cc2)C1=O)NCc1ccc(F)cc1 | -3.28% | 
23 | Cc1ccc(-c2cc(C(=O)N/N=C/C=C/c3ccco3)c3ccccc3n2)cc1C |  | 1.07 µM (active)
24 | CCOC(=O)c1ccccc1NC(=O)c1nn(-c2ccc(OC)c(Cl)c2)c(=O)c2c1c1ccccc1n2C | -1.01% | 
25 | COc1ccc(CCC(=O)NCc2ccc3c(c2)CCN3C(=O)c2ccc(F)cc2)cc1 | -15.3% | 
26 | Clc1ccc(-n2nnnc2-c2cnc(-c3ccccn3)nc2-c2cccs2)cc1 | -13.4% | 
27 | O=C(NC1CC1)c1ccc(-c2ccccc2)cc1 |  | 16.9 µM (active)
28 | COc1ccccc1C(CNC(=O)c1ccc(C)c(S(=O)(=O)N2CCCCC2)c1)N(C)C (stereo not drawn) | -2.16% | 
29 | C=CCSc1nsc(NC(=O)Nc2cccc(C(C)=O)c2)n1 |  | 15.1 µM (active)
30 | CCOc1c(CNCc2ccc(C(=O)O)cc2)cccc1OC | -0.885% | 
31 | COc1ccc(Cl)cc1NC(=O)C(C)Sc1nc2c(c(=O)[nH]1)CCCC2 (stereo not drawn) | -5.09% | 
32 | CCOc1ccc(OCC)c(NC(=O)c2c(C)nn(-c3ccccc3)c2-n2cccc2)c1 | -3.33% | 
33 | CCc1ccccc1NC(=O)Cn1c(=O)n(-c2cccc(C)c2)c(=O)c2c1c1cc(OC)ccc1n2C | -1.17% | 
34 | CCOC(=O)CNC(=O)c1cc2c(=O)n3cccc(C)c3nc2s1 | -11.1% | 
35 | CCN(CC)S(=O)(=O)c1ccc(N2CCOCC2)c(NC(=O)C2COc3ccccc3O2)c1 (stereo not drawn) | -2.19% | 
36 | CCn1c(CN2CCC(C)CC2)nc2cc(NC(=O)c3ccccc3[N+](=O)[O-])ccc21 | 5.45% | 
37 | FC(F)(F)Oc1ccc(-c2cn3cccnc3n2)cc1 |  | 6.01 µM (active)
38 | Cc1ccccc1CNC(=O)c1ccc(NC(=O)N2CCCCc3ccccc32)cc1 | -4.31% | 
39 | Cn1cc([N+](=O)[O-])c(C(=O)Nc2ccc3c(c2)OCCO3)n1 |  | 16.9 µM (active)
40 | CC(=O)c1cccc(CN2CCC(CO)(Cc3ccccc3)CC2)c1 | 1.15% | 
41 | CCCCN(CC(=O)Nc1cccc(S(=O)(=O)N2CCCC2)c1)Cc1nc2ccccc2c(=O)[nH]1 | -1.73% | 
42 | Clc1ccc(Nc2nc(-c3cccs3)cs2)nc1 |  | 1.51 µM (active)

Row | Compound | activity change, negative = inhibition | Potency
43 | Cn1c(SCC(=O)Nc2nccs2)nnc1-c1cccnc1 | 2.95% | 
44 | COc1cc2nc(SCC(=O)Nc3ccccc3F)n3nc(-c4ccccc4)nc3c2cc1OC | -3.03% | 
45 | Cc1ccc(-c2nc3cccc(C)n3c2Nc2ccc3c(c2)OCCO3)cc1 | -10.8% | 
46 | O=C(Nc1ccc2sc3ccccc3c(=O)c2c1)c1ccccc1Cl |  | 2.13 µM (active)
47 | Fc1ccc2nc(N3CCCCC3)sc2c1 |  | 4.78 µM (active)
48 | O=C(Cn1ncc(N2CCCC2)c(Br)c1=O)c1ccc(Cl)cc1 |  | 19 µM (active)
49 | Cc1ccc(-c2nn(-c3ccccc3)cc2C(=O)Nc2cccc(S(=O)(=O)N3CCOCC3)c2)cc1 | -3.14% | 
50 | CNS(=O)(=O)c1ccc(N2CCCC2=O)c([N+](=O)[O-])c1 | -1.57% | 
51 | Cc1cc(C)c(C#N)c(SCc2ccccc2C(=O)O)n1 | 1.73% | 
52 | Cc1cnc(NC(=O)CSc2nnc(-c3ccccc3)n2Cc2ccccc2)s1 | -0.828% | 
53 | CCOC(=O)c1ccccc1NC(=O)CCc1c(C)nc2c(c1C)c(=O)n(C)c(=O)n2C | -0.937% | 
54 | COc1ccc(/C=C2/SC(=O)N(CCCCCC(=O)Nc3ccccc3C(=O)O)C2=S)cc1 |  | 16.9 µM (active)
55 | C/C(=N\NC(=O)c1cc(-c2ccc(O)cc2)nc2ccccc12)c1cccnc1 |  | 6.01 µM (active)
56 | CC(C)(COC(=O)Nc1ccccc1)COC(=O)Nc1ccccc1 | -14.3% | 
57 | CCCCC(CC)C(=O)Nc1ccc(Cl)cn1 (stereo not drawn) | -1.5% | 
58 | Cc1ccc(Cl)cc1NC(=O)COC(=O)CC(C)(C)C | -2.2% | 
59 | Cc1cccc(NC(=O)N2CCN(C)c3ncccc32)c1C | -3.65% | 
60 | CCOC(=O)c1oc2ccccc2c1NC(=O)c1cccs1 | 13.2% | 
61 | COc1ccc(OC)c(/C=N/NC(=O)c2ccc[n+](CC(=O)c3ccccc3)c2)c1 | -5.82% | 
62 | Cc1cccc(OCCC(=O)OCc2csc(CC(=O)Nc3ccccc3C)n2)c1 | -1.32% | 
63 | Cc1cc2c(=O)n(C)c(SCC(=O)c3cc4ccccc4o3)nc2s1 | 4.57% [at 2.3 µM] | 
